HTT cytoprotect: Huntington cell model cytoprotection by ATP luminescence | PC12 HTT-Q103 induced, cytoprotection, ATP luminescence, 40 h | 0.14% of 230,000 active | Potency, µM (top dose mostly 56.4 µM), inactives show cytoprotection (ATP increase), most hits filed as activators; note: % of control where 0% means no effect; nearly all actives have a fitted effect of over 45% in size
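Quantitative HTS on tebufenozide-induced (100 nM) PC12 cells expressing HTTQ103 exon 1–GFP; compounds tested as a concentration series; survival measured via cellular ATP.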
HPGD inh: inhibitors of human 15-hydroxyprostaglandin dehydrogenase (HPGD). Potency, µM, inactives show at the highest dose activity change, negative = inhibition, usual class: inhibitors. AID 894. 4.3% of 150,000 active. purified HPGD, NADH fluorescence kinetic, PGE2 substrate. P15428; active = well fitted inhibition curve with a large enough effect, not every such curve was filed as active; inconclusive = small, poorly fitted or top-dose-only effect, or another doubt; inactive = no such curve, though single readings can be large or run the other way; note: % is set by controls: 0 for no effect and ±100 for the full control effect
Target sequence (P15428 whole entry, looked up): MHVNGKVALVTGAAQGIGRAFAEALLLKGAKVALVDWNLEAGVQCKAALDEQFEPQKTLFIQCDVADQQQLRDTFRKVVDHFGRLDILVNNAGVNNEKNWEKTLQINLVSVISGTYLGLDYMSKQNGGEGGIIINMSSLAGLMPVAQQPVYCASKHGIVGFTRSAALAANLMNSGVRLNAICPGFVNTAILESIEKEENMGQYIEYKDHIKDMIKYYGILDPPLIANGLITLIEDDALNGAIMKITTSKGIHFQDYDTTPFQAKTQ
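NADH formation kinetics: reaction with 30 uM PGE2 and 1 mM NAD+ (final), 20 nM enzyme, Tris-HCl pH 8 with Tween 20, after 15 min compound preincubation at room temperature. Fluorescence change, last versus first of five reads.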
KinaseGlo FLuc: blocks Kinase-Glo luciferase, a counter-screen artifact; Potency, µM (titrated, usually from 38.3 µM), for the others: at the top dose activity change, negative = inhibition, hits mostly inhibitors; 0.28% of 200,000 active; Q27757; Kinase-Glo luciferase, ATP luminescence, 8 min; note: % is set by controls: 0 for no effect and ±100 for the full control effect; nearly all actives have a fitted effect of over 60% in size
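Kinase-Glo luciferase light output from ATP and luciferin was measured with 10 uM ATP, within the enzyme's linear range. Buffer: 50 mM imidazole pH 7.2, 50 mM KCl, 7 mM MgCl2, 0.01% Tween 20, 0.05% BSA; luminescence read after 8 min at ambient temperature.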
HTT aggregate: mutant huntingtin aggregation inhibition; AID 1688; PC12 HttQ103-GFP aggregates, Acumen cytometry, 40 h; Potency, µM (highest dose often 46.1 µM), inactives show top-dose activity change, negative = inhibition, actives largely listed as inhibitors; 1.1% of 220,000 active; note: % is set by controls: 0 for no effect and ±100 for the full control effect; nearly all actives have a fitted effect of over 60% in size
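Using laser scanning cytometry, GFP-positive aggregates were counted after lysis of PC12 cells induced with 100 nM tebufenozide to express HTT exon 1 Q103–GFP. Compounds were tested in titration.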
ALDH1A1 block: blocks purified human ALDH1A1 activity | P00352 | Potency, µM (highest dose often 75.3 µM), for the others: top-dose activity, negative = inhibition, usual class: inhibitors | 7.3% of 220,000 active | Purified ALDH1A1, NADH fluorescence, propionaldehyde substrate; active = well fitted inhibition curve with a large enough effect, not every such curve was filed as active; inconclusive = small, poorly fitted or top-dose-only effect, or another doubt; inactive = no such curve, though single readings can be large or run the other way;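 note: plate controls were no enzyme wells and a reference inhibitor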
Target sequence (P00352 whole entry, looked up): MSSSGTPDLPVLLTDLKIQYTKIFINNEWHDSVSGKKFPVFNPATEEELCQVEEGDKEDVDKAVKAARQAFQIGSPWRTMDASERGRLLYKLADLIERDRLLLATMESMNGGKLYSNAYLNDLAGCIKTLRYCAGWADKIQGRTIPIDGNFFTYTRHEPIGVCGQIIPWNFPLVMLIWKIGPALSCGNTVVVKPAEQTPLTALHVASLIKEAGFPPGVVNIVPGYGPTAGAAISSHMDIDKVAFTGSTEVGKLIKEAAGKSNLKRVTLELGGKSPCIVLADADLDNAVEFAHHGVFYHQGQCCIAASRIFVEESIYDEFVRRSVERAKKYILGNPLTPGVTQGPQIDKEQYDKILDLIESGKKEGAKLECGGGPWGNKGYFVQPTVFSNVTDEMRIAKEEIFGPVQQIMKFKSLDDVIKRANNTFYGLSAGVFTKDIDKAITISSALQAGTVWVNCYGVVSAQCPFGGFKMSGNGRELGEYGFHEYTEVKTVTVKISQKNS
LMNA splice mod: changes lamin A minigene splicing in HeLa cells. HeLa LMNA splicing GFP/RFP minigene ratio, 48 h. 0.01% of 200,000 active. AID 1487. Potency, µM (top dose mostly 46.1 µM), for inactives: at the highest dose ratio change, negative = inhibition, hits mostly inhibitors; active = well fitted inhibition curve with a large enough effect in the signal ratio, with a control signal flat, not every such curve was filed as active; inconclusive = small, poorly fitted or top-dose-only effect, or effect the other way, or a change in a side signal; the % refers to the signal ratio; note: % is set by controls: 0 for no effect and ±100 for the full control effect
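Read-out is the ratio of GFP to DsRed2 object intensity, acquired by 488 nm laser-scanning cytometry on HeLa lamin A-EGFP minigene reporter cells. Compound incubation 48 hrs at 37 °C in Opti-MEM with 2% FBS; DMSO 0.5% final.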
* hit, by the source's call; u = inconclusive; x = no result shown; [ ] = dose if it differs, or a comment. Sampled rows, rich in hits. Any-hit rate of the full collection: about 9%. Unless noted, calls come from the whole dose curve; as a rule, active = well fitted curve in the direction sought with a large enough effect; inconclusive = small, poorly fitted or top-dose-only effect, or another doubt; inactive = no such curve, though single readings can be large; an effect the other way counts as inactive or inconclusive. Potency is the fitted concentration of half-maximal effect.

SMILES | HTT cytoprotect | HPGD inh | KinaseGlo FLuc | HTT aggregate | ALDH1A1 block | LMNA splice mod
COc1cc2c(cc1NC(=O)CSc1nnc(COc3ccc(Cl)cc3)n1C)oc1ccccc12 | -56% | -13% | -2% | -25% | 10% | -1%
O=C(COC(=O)c1oc2ccccc2c1CSc1ccc(Cl)cc1)NC1CCCC1 | -3%[10 µM] | -12% | 0% | -10% | -4% | -8%
CCCCNC(=O)c1ccc2c(c1)ncn2C1CCCCC1 | 9%[10 µM] | 22µM* | 1% | -15% | -3% | -13%
COc1c(F)c(F)c(C(=O)Nc2ccccc2N2CCN(C(C)=O)CC2)c(F)c1F | -6%[0.074 µM] | -4% | -2% | 5% | u | 8%
COc1ccccc1OC(C)C(=O)NNC(=S)NC1CCCC1 (centres undefined) | 6% | x | x | 12% | -18% | x
Cc1ccc(C(=O)Nc2nc3ccccc3s2)s1 | -46%[10 µM] | u | 13µM* | -22% | u | u
FC(F)(F)c1cnc(Oc2ccc(-c3nnco3)cc2)c(Cl)c1 | 8%[10 µM] | 11µM* | 12% | u | -3% | u
CC1CCCCC1NC(=O)CSc1nncs1 (centres undefined) | -17%[10 µM] | 22µM* | 1% | -7% | 1% | -4%
COc1ccc(S(=O)(=O)N2CCOCC2)cc1NC(=O)CCc1c[nH]c2ccccc12 | -21% | x | 5% | 21% | 14µM* | -18%[46 µM]
CCCS(=O)(=O)C/C(N)=N/OC(=O)c1ccccc1Cl | -22%[10 µM] | x | x | -24%[9.22 µM] | x | x
CCCN1C=CC(=CC=C(C#N)C#N)C=C1 | -5%[10 µM] | x | x | -12%[9.22 µM] | u | x
Cc1ccc(NC(=O)CN2C(=O)C(C)(C)c3cc(S(=O)(=O)N4CCCCC4)ccc32)c(Br)c1 | x | x | x | x | x | 7%[46 µM]
CNC(=O)C1CCC(Cn2c(=O)c3sccc3n(CC(=O)N3CCCCC3C)c2=O)CC1 (centres undefined) | x | x | x | x | x | 10%[46 µM]
C=CCN1C(c2ccc(OCC)cc2)=CS/C1=C(\C#N)c1nnc2n1CCCCC2 | -7%[1.9 µM] | 28µM* | -3% | u | 14µM* | u
O=C(CCCN1CCN(c2ccccn2)CC1)c1ccc(F)cc1 | u | -15% | -4% | 3% | -10% | u
Cn1ncc(Cl)c1C(=O)NCc1ccc(Cl)cc1 | 22%[10 µM] | -21% | 1% | -24% | 0% | u
Cn1nccc1C(=O)Nc1ccc2c(c1)OCCO2 | -7%[10 µM] | x | 13µM* | 8%[9.22 µM] | -8% | 15%[46 µM]
O=C(NCCCNc1ccc(C(F)(F)F)cc1[N+](=O)[O-])c1cc(F)c(F)cc1Cl | -50% | -19% | -1% | u | -3% | 4%
CNc1cccccc1=S | -12% | 28µM* | 5% | 18% | 10µM* | 5%
Cc1cc(SCC(=O)c2ccc(Br)cc2)cc(C)[o+]1 | 0%[10 µM] | -13% | 1%[7.66 µM] | x | 3.2µM* | x
CCSc1nnc(NC(=O)CSc2nc3c(c(=O)n2C)SC(C)C3)s1 (centres undefined) | 11%[1.9 µM] | -8% | -2% | -25% | -18% | u
O=C(NCCCN1CCOCC1)c1cc(C(=O)C2CCCCC2)c[nH]1 | -11%[10 µM] | x | -1% | -5% | 25µM* | 11%[46 µM]
CC1(C)CC(=O)c2sc(NC(=O)c3ccccc3)nc2C1 | -65%[10 µM] | x | -15% | 8% | 2.8µM* | x
CCCOc1ccc(-c2nn(-c3ccccc3)cc2/C=C2\SC(=S)N(C3CCS(=O)(=O)C3)C2=O)cc1 (centres undefined) | 4% | -13% | 0% | 13% | -4% | 2%
CC1(C)C2CCC(C2)C1C/C=N/NC(N)=S (centres undefined) | 0%[10 µM] | x | x | -10%[9.22 µM] | u | x
SMILES | HTT cytoprotect | HPGD inh | KinaseGlo FLuc | HTT aggregate | ALDH1A1 block | LMNA splice mod
Cc1cc(C(=O)Nc2ccccc2)oc1C | -54% | u | 13µM* | -2% | u | -1%
COc1ccccc1N1CCN(Cc2ccc(OC)c(OC)c2OC)CC1 | -23% | -2% | -3% | -6% | -17% | -18%
COc1ccc(C(=O)n2nc(-c3ccco3)nc2SC)cc1OC | -2%[0.074 µM] | u | -1% | 9% | 28µM* | -6%
O=C(CSc1ccc(Cl)cc1)Nc1nnc(-c2cccc([N+](=O)[O-])c2)s1 | x | -23% | 0% | 0% | 2.5µM* | -9%
COc1ccc(-c2cc(=O)oc3cc(OC(=O)C4CCCCC4)c(Cl)cc23)cc1 | -9%[10 µM] | u | -1% | 0.28µM* | u | u
CC1CCN(S(=O)(=O)N2CCC(C(=O)NCCN3CCOCC3)CC2)CC1 | 21% | -8% | 18% | -14% | u | -5%
COc1ccc(CCNC(=O)c2cccnc2SC)cc1 | -22% | x | 0% | 6% | 8% | -2%[46 µM]
O=C(/C=C/c1ccccc1)Nc1cccc(S(=O)(=O)Nc2ccccc2F)c1 | 29%[10 µM] | 2µM* | 0% | 9% | 0.79µM* | u
CCOc1ccccc1N/C(=C(/C(Cl)=C(Cl)Cl)[N+](=O)[O-])n1cncn1 | -15% | -16% | -2% | 14% | 20µM* | 0%
CC(=O)Oc1ccc(C(=O)Nc2cccc(-c3nnc(-c4ccco4)o3)c2)cc1 | 3%[10 µM] | x | x | 3%[9.22 µM] | x | x
Cc1ccc(SCCNS(=O)(=O)c2ccc3c(c2)OCCO3)cc1 | 9% | -10% | 3% | -26% | 1.4µM* | u
COc1ccc(Nc2nc3ccccc3s2)cc1 | x | x | -8% | x | -7% | x
CC(=O)Nc1ccc2c(CSc3nnc(N)s3)cc(=O)oc2c1 | 14%[10 µM] | x | x | 3%[9.22 µM] | x | x
COc1ccc(-c2nc(NC(=O)CSc3nnc(C)s3)ns2)cc1 | 2%[1.9 µM] | u | -3% | 11µM* | u | 18%
CC1CCN(C(=O)c2cc(N3C(=O)C4C5CCC(C5)C4C3=O)ccc2Cl)CC1 (centres undefined) | -35% | x | 0% | 2% | 0% | x
Cc1cc(C)cc(Oc2coc3cc(OC(=O)c4cccnc4)ccc3c2=O)c1 | -3%[10 µM] | -11% | -2% | 5% | 4% | u
Cc1cccc(CN2C(=O)CC(c3ccc(Cl)cc3)c3c(C)nn(-c4nc(C)cc(C)n4)c32)c1 (centres undefined) | x | x | x | x | x | 10%[46 µM]
CN(/C=C/C(=C/C=[N+](C)c1ccccc1)OCCCS(=O)(=O)[O-])c1ccccc1 | -8% | x | 2% | -5% | x | -2%[46 µM]
CCSCc1nnc(SCC(=O)Nc2cccc(SC)c2)n1C | 23%[10 µM] | -19% | 2% | 11% | 20µM* | 3%
CCCCCn1cnc2c(sc3nc4c(cc32)CSC(C)(C)C4)c1=O | 4%[10 µM] | u | -5% | 5% | 2.8µM* | -10%
Nc1nc(Cl)nc2c1ncn2[C@@H]1O[C@H](CO)[C@H](O)[C@H]1O | x | -8% | -2% | x | -6% | u
c1ccc(Cn2ncc3c2ncn2c(-c4ccncc4)nnc32)cc1 | -6%[10 µM] | -20% | -1% | 13% | 2% | 6%

Assay outcomes as filed in PubChem.
